Read-out in assay [1]: Interleukin-6 (IL6), IL6 (gene 3569)
Put plainly: BSK_CASM3C_IL6: BioMAP Diversity Plus: CASM3C Assay for Interleukin-6 (IL6) Biomarker Activity for (AID 2283040). The following applies: primary human coronary artery smooth muscle cells; actives raise or lower the signal.

Read-out in assay [2]: Tissue plasminogen activator (tPA), PLAT (gene 5327)
Put plainly: BSK_BE3C_tPA: BioMAP Diversity Plus: BE3C Assay for Tissue plasminogen activator (tPA) Biomarker Activity (AID 2283041).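 On outcome: tPA level quantified by ELISA one day after compound addition.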 The following applies: primary human bronchial epithelial cells; actives raise or lower the signal. In outline:
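Primary human bronchial epithelial cells in the BE3C system, exposed to compound for 24 h. tPA was quantified by ELISA; DMSO served as baseline, with gain or loss of signal fitted. Cytotoxicity checked in parallel cultures by SRB total-protein staining.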

Read-out in assay [3]: Interleukin-8 (IL8), CXCL8 (gene 3576)
Description: BSK_CASM3C_IL8: BioMAP Diversity Plus: CASM3C Assay for Interleukin-8 (IL8) Biomarker Activity (AID 2283042).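 Further: IL-8 protein level quantified by ELISA.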 As to conditions: primary human coronary artery smooth muscle cells; actives raise or lower the signal.

Read-out in assay [4]: Human Leukocyte Antigen - DR isotype (HLADR), HLA-DRA (gene 3122)
Put plainly: BSK_CASM3C_HLADR: BioMAP Diversity Plus: CASM3C Assay for Human Leukocyte Antigen - DR isotype (HLADR) Biomarker Activity (AID 2283043).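 Further: cell-surface HLA-DR protein level quantified by ELISA.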 As to conditions: primary human coronary artery smooth muscle cells; actives raise or lower the signal.

Read-out in assay [5]: Macrophage colony-stimulating factor (MCSF), CSF1 (gene 1435)
Description: BSK_CASM3C_MCSF: BioMAP Diversity Plus: CASM3C Assay for Macrophage colony-stimulating factor (MCSF) Biomarker Activity (AID 2283044).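 Further: M-CSF protein amount quantified by ELISA after 24 h exposure.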 As to conditions: primary human coronary artery smooth muscle cells; actives raise or lower the signal.

Read-out in assay [6]: Low-density lipoprotein receptor (LDLR), LDLR (gene 3949)
Description: BSK_CASM3C_LDLR: BioMAP Diversity Plus: CASM3C Assay for Low-density lipoprotein receptor (LDLR) Biomarker Activity (AID 2283045).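 Further: LDLR protein level on the cell surface quantified by ELISA.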 The following applies: primary human coronary artery smooth muscle cells; actives raise or lower the signal.

Read-out in assay [7]: Monocyte Chemoattractant Protein-1 (MCP1), CCL2 (gene 6347)
Put plainly: BSK_CASM3C_MCP1: BioMAP Diversity Plus: CASM3C Assay for Monocyte Chemoattractant Protein-1 (MCP1) Biomarker Activity (AID 2283046).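 Further: MCP-1 level quantified by ELISA 24 h after dosing.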 The following applies: primary human coronary artery smooth muscle cells; actives raise or lower the signal.

A short description of assay [8]: BSK_CASM3C_Proliferation: Cell Proliferation Assessment in the BioMAP Diversity Plus: CASM3C Assay (AID 2283047).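 Further: sulforhodamine B total protein stain as relative cell number at 560 nm; sub-confluent cells exposed 48 h before staining; fitted both ways against DMSO so gain or loss of cell number.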 As to conditions: primary human coronary artery smooth muscle cells.
Read-out in assay [9]: Monokine induced gamma interferon (MIG), CXCL9 (gene 4283)
Put plainly: BSK_CASM3C_MIG: BioMAP Diversity Plus: CASM3C Assay for Monokine induced gamma interferon (MIG) Biomarker Activity (AID 2283048).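 Further: MIG protein level measured by ELISA.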 As to conditions: primary human coronary artery smooth muscle cells; actives raise or lower the signal.

Read-out in assay [10]: serum amyloid A (SAA), SAA1 (gene 6288)
Description: BSK_CASM3C_SAA: BioMAP Diversity Plus: CASM3C Assay for serum amyloid A (SAA) Biomarker Activity (AID 2283049).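 Further: SAA protein level quantified by ELISA.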 The following applies: primary human coronary artery smooth muscle cells; actives raise or lower the signal.

Assay [11] in a line: BSK_CASM3C_SRB: Viability Assessment in the BioMAP Diversity Plus: CASM3C Assay (AID 2283050). As to conditions: primary human coronary artery smooth muscle cells.
Read-out in assay [12]: Thrombomodulin, THBD (gene 7056)
Description: BSK_CASM3C_Thrombomodulin: BioMAP Diversity Plus: CASM3C Assay for Thrombomodulin Biomarker Activity (AID 2283051).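 Further: thrombomodulin protein level measured by ELISA 24 h after dosing.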 The following applies: primary human coronary artery smooth muscle cells; actives raise or lower the signal.

Read-out in assay [13]: Tissue Factor, F3 (gene 2152)
Put plainly: BSK_CASM3C_TissueFactor: BioMAP Diversity Plus: CASM3C Assay for Tissue Factor Biomarker Activity (AID 2283052).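 Further: cell surface tissue factor protein level read by ELISA.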 As to conditions: primary human coronary artery smooth muscle cells; actives raise or lower the signal.

Read-out in assay [14]: Interferon-gamma inducible Protein 10 (IP10), CXCL10 (gene 3627)
Put plainly: BSK_hDFCGF_IP10: BioMAP Diversity Plus: hDFCGF Assay for Interferon-gamma inducible Protein 10 (IP10) Biomarker Activity (AID 2283053). The following applies: primary human foreskin fibroblasts; actives raise or lower the signal. In outline: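 Primary human foreskin fibroblasts exposed to chemicals for 24 h. IP-10 measured by ELISA; changes fitted bidirectionally against DMSO baseline.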

Read-out in assay [15]: Urokinase-type plasminogen activator receptor (uPAR), PLAUR (gene 5329)
Description: BSK_CASM3C_uPAR: BioMAP Diversity Plus: CASM3C Assay for Urokinase-type plasminogen activator receptor (uPAR) Biomarker Activity (AID 2283054).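 Further: cell-surface uPAR protein level quantified by ELISA.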 The following applies: primary human coronary artery smooth muscle cells; actives raise or lower the signal.

Read-out in assay [16]: Vascular cell adhesion molecule 1 (VCAM1), VCAM1 (gene 7412)
Description: BSK_CASM3C_VCAM1: BioMAP Diversity Plus: CASM3C Assay for Vascular cell adhesion molecule 1 (VCAM1) Biomarker Activity (AID 2283055).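 Further: VCAM-1 protein level quantified by ELISA on the cells.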 As to conditions: primary human coronary artery smooth muscle cells; actives raise or lower the signal.

Read-out in assay [17]: Collagen III, COL3A1 (gene 1281)
Description: BSK_hDFCGF_CollagenIII: BioMAP Diversity Plus: hDFCGF Assay for Collagen III Biomarker Activity (AID 2283056). As to conditions: primary human foreskin fibroblasts; actives raise or lower the signal. In outline: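 Human foreskin primary fibroblasts were exposed to test chemicals for 24 h, after which collagen III was quantified by ELISA. Activity was fitted bidirectionally against DMSO as negative control and baseline.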

Read-out in assay [18]: Epidermal growth factor receptor (EGFR), EGFR (gene 1956)
Description: BSK_hDFCGF_EGFR: BioMAP Diversity Plus: hDFCGF Assay for Epidermal growth factor receptor (EGFR) Biomarker Activity (AID 2283057). As to conditions: primary human foreskin fibroblasts; actives raise or lower the signal. In short, it runs like this: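 Primary human foreskin fibroblasts (hDFCGF system), sampled 24 h after dosing; EGFR quantified by ELISA. Bidirectional fit relative to DMSO baseline; SRB total-protein staining in parallel cultures for cytotoxicity.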

Read-out in assay [19]: Interleukin-8 (IL8), CXCL8 (gene 3576)
Description: BSK_hDFCGF_IL8: BioMAP Diversity Plus: hDFCGF Assay for Interleukin-8 (IL8) Biomarker Activity (AID 2283058). As to conditions: primary human foreskin fibroblasts; actives raise or lower the signal. In short, it runs like this: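 hDFCGF human dermal fibroblasts; 24 h chemical exposure; IL-8 by ELISA; bidirectional curve fit vs DMSO baseline; gain or loss of signal scored.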

A short description of assay [20]: BSK_hDFCGF_Proliferation: Cell Proliferation Assessment in the BioMAP Diversity Plus: hDFCGF Assay (AID 2283059).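 Further: curves fitted for both rise and fall of signal versus DMSO baseline.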 As to conditions: primary human foreskin fibroblasts. In outline: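 This proliferation readout used SRB total-protein staining of human foreskin fibroblasts […], normalized to DMSO with bidirectional curve fitting.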

SMILES strings stand for the structures. Values joined by “and” are separate entries in the source; they are usually repeats but may differ in a detail not shown here. Identical values can stand only once. A structure can be active in one record and inactive in another. Active and inactive are the calls of the source. How the source made its calls: active means hit-call score of the fitted dose curve at least 0.9, where 1 is the maximum; inactive means score below 0.9.

What is called AC50 is the concentration at which the activity in the assay is half-maximal. Take `CCCCc1oc2ccccc2c1C(=O)c1cc(I)c(OCCN(CC)CC)c(I)c1`: the concentration at half-maximal activity (AC50) in assay [1] is 27.8 µM (active); in assay [2], 9.06 µM (active); in assay [3], 23.9 µM (active); in assay [4], 5.94 µM (active); in [5] it was 22 µM (active); in assay [6] it was 27.2 µM (active). The half-maximal activity concentration (AC50) in [7] is 25.1 µM (active); in assay [8], 8.1 µM (active); in assay [9], 24 µM (active); in assay [10], 12.4 µM (active); in [11], 18.9 µM (active); in assay [12], 27.9 µM (active). Moreover, the AC50 in assay [13] is 24 µM (active); in [14], 8.78 µM (active); in assay [15], 13.7 µM (active); in [16], 25.3 µM (active); in [17], 7.23 µM (active); in assay [19] it was 10.3 µM (active). Moreover, the outcome in assay [18] was inactive.

Take `OCC(CO)(CBr)CBr`: the result in assay [1], in assay [2], in [3], in assay [4], in [5] and in assay [6] was inactive. Also, the outcome in [7], in [8], in assay [9], in assay [10], in [11] and in assay [12] was inactive. In addition, the result in [13], in [14], in [15], in assay [16], in assay [17] and in assay [18] was inactive. In addition, the outcome in [19] was inactive.

Consider `CCCCCCCCCCCCCCC`, for which the result in assay [1], in assay [2], in assay [3], in assay [4], in assay [5] and in [6] was inactive. For the same compound, the result in assay [7], in assay [8], in [9], in assay [10], in assay [11] and in [12] was inactive. The outcome in assay [13], in assay [14], in [15], in assay [16], in assay [17] and in assay [18] was inactive. Further, in assay [19], the result was inactive.

On to `O=P(O)(O)CCC(F)(F)C(F)(F)C(F)(F)C(F)(F)C(F)(F)C(F)(F)C(F)(F)C(F)(F)F`, for which the result in assay [1], in assay [3], in assay [4], in [5], in assay [6] and in assay [7] was inactive. Moreover, the outcome in assay [8], in assay [9], in [10], in assay [11], in assay [12] and in assay [13] was inactive. The result in [14], in assay [15], in assay [16], in [18] and in [19] was inactive. Moreover, the AC50 in assay [2] was 1.08 µM (active) and 5.14 µM (active); in assay [8], 9.07 µM (active); in assay [17], 11.7 µM (active) and 9.02 µM (active); in assay [18] it was 29 µM (active); in [20], 39.9 µM (active) and 49.4 µM (active).

With `O=C1c2ccc(O)c(O)c2C(=O)c2c(O)ccc(O)c21`, the result in assay [1], in assay [2], in assay [3], in assay [4], in assay [5] and in assay [6] was inactive. For the same compound, the outcome in assay [7], in assay [9], in assay [10], in assay [11], in [12] and in assay [13] was inactive. Besides, the outcome in assay [14], in assay [16], in [17], in assay [18] and in assay [19] was inactive. For the same compound, the AC50 in [8] was 0.0041 µM (active); in assay [15], 0.0224 µM (active).

The record behind these values is PubChem BioAssay (EPA / NIEHS).
